Reference: PubChem BioAssay (Tox21)
“And” between values parts separate entries of the source, which are not always exact repeats. Equal values may be shown once. Results filed as inconclusive are left out. The source made the active and inactive calls. Calls come from the whole dose curve; as a rule, active = well fitted activation curve with a large enough effect in the signal ratio in the repeat runs (not every such curve was filed as active); inconclusive = weak or mixed curves, or effect the other way; inactive = no such curve, though single readings can be large or run the other way; the % refers to the signal ratio.
% is set by controls: 0 for no effect and ±100 for the full control effect; potency is the fitted concentration of half-maximal effect.

Experiment: qHTS assay for small molecule agonists of the antioxidant response element (ARE) signaling pathway (AID 743202)
Conditions: HepG2 ARE-bla reporter, beta-lactamase FRET, 16 h; series mostly up to 73.3 µM; activation: at the top concentration
Text: U.S. Tox21 Program National Center for Advancing Translational Sciences [NCATS] NIH Chemical Genomics Center [NCGC] U.S. Environmental Protection Agency [EPA] National Institutes of Environmental Health Sciences [NIEHS] National Toxicology Program [NTP] U.S. Food and Drug Administration [FDA] Tox21 Assay Overview: Oxidative stress has been implicated in the pathogenesis of a variety of diseases ranging from cancer to neurodegeneration. The antioxidant response element (ARE) signaling pathway plays an important role in the amelioration of oxidative stress. The CellSensor ARE-bla HepG2 cell line (Invitrogen) can be used for analyzing the Nrf2/antioxidant response signaling pathway. Nrf2 (NF-E2-related factor 2) and Nrf1 are transcription factors that bind to AREs and activate these genes. The CellSensor ARE-bla Hep G2 cell line contains a beta-lactamase reporter gene under control of the Antioxidant Response Element (ARE) stably integrated into HepG2 cells. The activation of the report gene under culture conditions can be detected by fluorescence intensity. This cell line has been used to screen the Tox21 10K compound library to identify agonists that induce oxidative stress.
Tox21 Assay Protocol Summary: The ARE-bla cells were dispensed at 2,000 cells/5 ul/well in 1536-well black wall/clear bottom plates using a Multidrop dispenser. After the assay plates were incubated at a 37 C/5% CO2 incubator for 5 hours, 23 nL of compounds dissolved in DMSO, positive controls or DMSO only was transferred to the assay plate by a pin tool. The plates were incubated at 37 C for 16 hours. After 1 uL of LiveBLAzer B/G FRET substrate was added using a Flying Reagent Dispenser, the plates were incubated at room temperature for 2 hours, and fluorescence intensity was measured by an Envision plate reader.
With CCCCCCCCCCCCCCCl the “activation” value was -1.43% [at 94.8 µM] (inactive).
For COP(=O)(OC)OC(Br)C(Cl)(Cl)Br (stereo not given), the Potency was 19.4 µM (active) and 9.69 µM (active).
In the case of COc1cc(CC#N)cc(OC)c1OC, the “activation” value was 7.4% (inactive).
With CCCCOC(=O)CCC(=O)OCCCC the “activation” value was -7.92% (inactive).
In the case of O=C(Cc1ccccc1)c1ccccc1, the “activation” value was 1.36% (inactive).
With CCCSP(=S)(OCC)Oc1ccc(SC)cc1 (stereo not given) the “activation” value was -0.0826% (inactive).
With O=C(O)c1cc(Cl)ccc1Cl the “activation” value was 10.8% (inactive).
With O=S(=O)(Cl)Cl the “activation” value was -18.4% (inactive).
For CCOC(=O)c1cncn1C(C)c1ccccc1 (stereo not given), the “activation” value was -2.11% (inactive).
With C[Si](Cn1cncn1)(c1ccc(F)cc1)c1ccc(F)cc1 the “activation” value was 4.85% [at 94.8 µM] (inactive).
In the case of C[N+]1(CCC(C(N)=O)(c2ccccc2)c2ccccc2)CCCCC1, the “activation” value was 1.31% (inactive).
In the case of C=CCc1ccc(OC(=O)Cc2ccccc2)c(OC)c1, the “activation” value was 9.68% (inactive).
In the case of CC(C)(C#N)C(C)(C)C#N, the “activation” value was -2.17% [at 94.8 µM] (inactive).
With CCNC(=O)NC(=O)/C(C#N)=N/OC the “activation” value was 0.714% (inactive).
With CC1(C)CC(=O)CC(C)(C)N1[O] the “activation” value was -0.644% (inactive).
In the case of COc1ccccc1N1CCNCC1, the “activation” value was 2.88% (inactive).
With CCCCCBr the “activation” value was -4.72% [at 94.8 µM] (inactive).
For O=C(O)C(Cl)(Cl)Br, the “activation” value was 9.38% [at 94.8 µM] (inactive).
For CCCC[P+](CC)(CCCC)CCCC (tested in a mixture with another compound), the “activation” value was -1.86% [at 94.8 µM] (inactive).
For C[C@]12C=CC3=C4CCC(=O)C=C4CC[C@H]3[C@@H]1CC[C@@H]2O, the Potency was 6.07 µM (active).
With FC(Cl)(Cl)C(F)(Cl)Cl the “activation” value was -9.8% [at 94.8 µM] (inactive).
In the case of CN(C)N, the “activation” value was -6.19% (inactive).
With NC(=S)c1c(Cl)cccc1Cl the “activation” value was -6.06% (inactive).
In the case of CCOP(=S)(S)OCC, the “activation” value was -1.18% [at 94.8 µM] (inactive).
With CCC(=O)O[C@@H]1C=C2CCC3C(CCC4(C)C3CC[C@@H]4OC(=O)CC)C2CC1 (stereo not given in full) the “activation” value was 14.7% (inactive).
With C=C(C)C(=O)OCCCCOC(=O)C(=C)C the “activation” value was 11.1% (inactive).
For C=CCSSCC=C, the “activation” value was 12.7% (inactive).
For COC1CC(=C(c2cccs2)c2cccs2)C[N+](C)(C)C1 (stereo not given), the “activation” value was 6.2% (inactive).
With CC(C)OC(=O)Cc1ccccc1 the “activation” value was -9.96% [at 94.8 µM] (inactive).
In the case of SCc1ccccc1, the “activation” value was 6.64% [at 94.8 µM] (inactive).
With O=C(O)C(F)(F)C(F)(F)C(F)(F)C(F)(F)C(F)(F)C(F)(F)C(F)(F)C(F)(F)F the Potency was 6.86 µM (active).
In the case of Cc1ccccc1, the “activation” value was -7.07% (inactive).
With C=C(Cl)Cl the “activation” value was -8.51% [at 94.8 µM] (inactive).
For Nc1cc(Cl)cc(C(=O)O)c1Cl, the Potency was “inactive”.
In the case of CCCN(CCC)c1c([N+](=O)[O-])cc(C(C)C)cc1[N+](=O)[O-], the Potency was “inactive”.
In the case of C[C@H]1O[C@H](OC2[C@@H](O)[C@@H](O)C(O)[C@H](O)[C@H]2O)[C@@H](N)C[C@@H]1N=C(N)C(=O)O (stereo not given in full), the “activation” value was 5.8% (inactive).
With CC(C)C1(C)N=C(c2ncccc2C(=O)O)NC1=O (stereo not given) the “activation” value was -7.97% (inactive).
With c1ccc2sc(SNC3CCCCC3)nc2c1 the Potency was 9.69 µM (active).
With CON(C)C(=O)Nc1ccc(Cl)cc1 the “activation” value was -5% (inactive).
For Cc1ncc(C[n+]2csc(CCO)c2C)c(N)n1, the “activation” value was -8.69% (inactive).
